Experimental data taken from ChEMBL document CHEMBL3988442, “University of Dundee, Small-Polar-MMV Screening Library” (2021).
About 13,000 (27%) of roughly 48,000 compounds showed an effect of 50% or more. The list shows a part of the results.

System: Wolbachia pipientis
Assay: Anti-Wolbachia Cell-Based Screen
Assay type: functional
Parameters: scale not given: in the data most compounds retested in dose-response had high values
Details: 5 µM

Structure (SMILES) | Percent Effect [%]
Cc1cccc(CN2C[C@@H]3CN(C(=O)c4ccnnc4)C[C@@H]3C2=O)c1 | -7.292
Cc1nc(CC(=O)NCc2csc(N3CCCC3)n2)cs1 | 17.94
COc1cccc(C2CC(=O)Nc3c2c(=O)n(C)c2ncnn32)c1 (centres undefined) | 109.5
COc1ccccc1OCCN1CCC(N2CCNC2=O)CC1 | -7.605
CC1CCN(C(=O)c2cnc3cc(C(=O)N(C)C)n(C)c3c2)CC1 | 124.9
COCCN(C)C(=O)Nc1ccn(-c2cccc(C(F)(F)F)c2)n1 | -15.63
CC1CN(C)CCN1C(=O)c1ccn(-c2ccc(F)cc2)n1 (centres undefined) | 101.7
Cc1cc2n(n1)CC(CNCc1ccc(-n3cccn3)nc1)CN2 (centres undefined) | -3.824
CCNC(=O)C1CCN(c2cc(CC)nc3ccnn23)C1 (centres undefined) | -6.245
COc1ccc(NC(=O)N2CCCCCC2c2ccncc2)cn1 (centres undefined) | -7.407
CCC(CC)CS(=O)(=O)NC(=O)C1CCC1 | -17.91
CCn1cnnc1C1CCN(C(=O)c2c(C)oc(C)c2C)CC1 | 107.2
CN(C)C(C(=O)NCCn1cccc1)c1cccc(F)c1 (centres undefined) | 1.101
Cc1nc(CN2CCCC(CCc3ccc(F)c(F)c3)C2)c[nH]1 (centres undefined) | -4.452
Cc1ccc(NC2CCN(C(=O)CCOCC(F)(F)F)CC2)nn1 | 69.22
Cc1ccc(N2CC[C@H]3OCC[C@@]3(C(=O)NCC3CC3)C2)nn1 | 112.3
Cc1cccc(C(=O)NCCS(=O)(=O)Cc2ccccc2)c1 | -4.406
CC(C)OC(=O)[C@@H]1CCN(C(=O)c2ccccn2)[C@@H]1c1ccc(F)cc1 | 116.9
CCn1cc(CNc2ccc(N(C)CCOC)cn2)cn1 | 3.344
C=C/C=c1\c(=C/C)oc2c(NCc3ccccc3)nc(C)nc12 | 116.4
c1cncc(COCC2CN(Cc3ccco3)Cc3ccnn3C2)c1 (centres undefined) | -0.3306
O=S1(=O)CCC(S(=O)(=O)c2cccc(S(=O)(=O)N3CCOCC3)c2)C1 (centres undefined) | 94.82
CC(C)c1noc(C2CCCN2S(=O)(=O)Cc2ccc(F)cc2)n1 (centres undefined) | -21.21

Structure (SMILES) | Percent Effect [%]
CCn1c(C)nnc1SCCNc1nc(C)nc2c1cnn2C | -4.457
O=S(=O)(NC1=NCN(CCc2cccs2)CN1)c1ccc(F)cc1 | 4.244
COc1ccc(C(C)NCCc2ccc(NC(C)=O)cc2)cc1F (centres undefined) | 98.08
Cc1ccc(NC(=O)CNC(C)CN2CCOCC2)c(F)c1 (centres undefined) | 11.35
CC1CCN(c2ccc3c(-c4ncc(C(=O)O)s4)noc3c2)CC1 | -16.58
COc1cc(OC)cc(N2CCC(NCc3ccsc3)C2=O)c1 (centres undefined) | -5.145
COc1cccc(CN2CCC3(CC2)CCN(c2ncc(F)cn2)C3)c1.O=C(O)C(F)(F)F | 3.548
N#Cc1cccnc1N1CCC2(CCCN(C3CCOCC3)C2=O)C1 (centres undefined) | -10.29
CC(=O)N(Cc1noc(C2CC2)n1)C1CCN(Cc2cc(C)on2)C1 (centres undefined) | 124.1
CCCC(=O)Nc1ccc2c(c1)C1(CCOCC1)CN2CCOC.O=C(O)C(F)(F)F | 114.8
COc1ccc(C(=O)NC2CC2)c(OC2CCN(C(C)CO)CC2)c1 (centres undefined) | -4.273
CNC(=O)Cc1ccc(-n2ccnc2-c2ccc(C(=O)O)s2)cc1 | -11.42
CCOc1cccc(CNC(=O)CN2CCC3(CCOC3)C2)c1 (centres undefined) | -4.928
CCn1cnnc1CNC(=O)c1ccc(Cl)cc1F | 9.197
COc1ccc(CN2CCOC(CCc3ccnc(N)c3)C2)cc1 (centres undefined) | 124.3
Cc1ccc(C)c(OCCNC(=O)C2CCOC2)c1 (centres undefined) | -7.675
CCS(=O)(=O)c1ccccc1N1CCC(NC(C)=O)CC1 | -10.39
Cc1ccc(N2CCC(NC(C)c3cccs3)CC2)nc1 (centres undefined) | -4.773
CC(c1nncn1C)n1cc(-c2cc(CN3CCCC3)cs2)nn1 (centres undefined) | 2.3
CC(NC(N)=O)C(=O)N1CCCN(Cc2nccn2C(C)C)CC1 (centres undefined) | -6.463
CCc1ncnc(N(C)CC2CCCCO2)c1F (centres undefined) | 6.222
CCCN(CC)C(=O)c1cc2c(c3ccccc3n2C)n1C(=O)N(C)C | -10.54
CC(=O)N1CCC(c2nc3ccc(-c4cccc(F)c4)cn3n2)CC1 | 114.3

Structure (SMILES) | Percent Effect [%]
O=C(OCCF)c1cccc(C(=O)N2CCCC2)n1 | 7.504
Cc1nc(CN(C)c2nc3c(cnn3C(C)(C)C)c(=O)[nH]2)cs1 | 2.09
Cc1cccc(CN2C[C@@H]3CN(C(=O)c4cnccn4)C[C@@H]3C2=O)c1 | -5.846
Cc1nnc(NCC2(c3ccccc3)CCC2)c(C#N)c1C | 7.557
O=c1[nH]nc(SCC2CCCO2)n1C1CC1 (centres undefined) | -2.947
C[C@@H]1CN(C(=O)Cn2ccc3ncccc3c2=O)C[C@H](C)O1 | -28.32
Cc1cc(C(=O)N2CCCC(C)C2)ccc1NCc1nc(C(C)C)no1 (centres undefined) | 111.7
CCS(=O)(=O)N1CCC2(CCN(C(=O)c3cccs3)CC2)CC1 | 97.57
CC(=O)N1CCC(CSCc2ccco2)CC1 | -2.113
Cc1cccc(NCC(=O)NC2(C#N)CCCC2)c1C(=O)N1CCCC1 | -22.31
COC(=O)C(NC(=O)C1CCCC1)c1cc(F)ccc1F (centres undefined) | 111.2
CC(CN1CCC2(CC1)c1nc[nH]c1CCN2S(C)(=O)=O)C(F)(F)F (centres undefined) | -8.098
Cc1ccc(CN2CCC3(CC2)CCN(Cc2ccco2)CC3)cc1.O=C(O)C(F)(F)F.O=C(O)C(F)(F)F | 0.5302
Cc1ncc2c(n1)CN(CC(O)COc1ccc(C#N)cc1)CC2 (centres undefined) | -6.644
O=C1OC2(CCN(CC3CCCO3)CC2)CN1CCc1ccccc1 (centres undefined) | 4.853
COc1c(CNC2CCc3ccccc32)c(C)nn1C (centres undefined) | 132.3
CNC(=O)CSC(C)c1ccc(Br)cc1 (centres undefined) | -4.092
Cc1nn(C)c(C)c1-c1ccnc(N(C)Cc2noc(C(C)C)n2)n1 | -9.96
O=C(c1cc(Br)ccc1-n1cnnn1)N1CCCC1 | 113.6
COc1ccccc1C(=O)N1CC(Cc2nccc3ccn(C)c23)C1 | -2.36
COc1cc(C#N)ccc1OCC(=O)N(C1CC1)C(C)c1ccco1 (centres undefined) | -6.369
Cc1noc([C@H]2C[C@@H]3CCN(CC4CC4)C[C@H]3O2)n1.O=C(O)C(F)(F)F | 1.445
FC(F)c1nnc2ccc(N3CCC4(CCOC4)C3)nn12 (centres undefined) | -11.38
